Here are results for 40 compounds from PubChem BioAssay (EPA / NIEHS).

Activity calls are given as the source filed them. The calls were made as follows: active = hit-call score of the fitted dose curve at least 0.9, where 1 is the maximum; inconclusive = response in the unintended direction; inactive = score below 0.9.

Estrogen receptor (Homo sapiens), sequence (P03372 whole entry, looked up): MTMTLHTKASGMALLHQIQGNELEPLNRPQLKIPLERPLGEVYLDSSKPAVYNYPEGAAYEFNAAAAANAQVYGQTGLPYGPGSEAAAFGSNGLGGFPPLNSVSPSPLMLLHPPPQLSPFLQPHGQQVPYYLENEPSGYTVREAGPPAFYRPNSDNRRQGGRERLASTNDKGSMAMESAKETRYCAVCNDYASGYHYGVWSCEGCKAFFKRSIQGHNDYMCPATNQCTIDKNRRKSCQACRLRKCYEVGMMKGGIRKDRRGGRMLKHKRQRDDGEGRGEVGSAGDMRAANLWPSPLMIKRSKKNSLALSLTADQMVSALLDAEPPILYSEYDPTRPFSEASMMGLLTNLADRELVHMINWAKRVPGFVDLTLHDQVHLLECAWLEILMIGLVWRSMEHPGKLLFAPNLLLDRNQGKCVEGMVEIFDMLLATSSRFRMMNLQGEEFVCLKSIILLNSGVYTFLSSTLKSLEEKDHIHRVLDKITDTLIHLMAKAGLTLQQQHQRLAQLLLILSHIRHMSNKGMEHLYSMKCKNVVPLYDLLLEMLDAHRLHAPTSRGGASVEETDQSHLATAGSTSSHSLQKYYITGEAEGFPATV

In this assay the target is Estrogen receptor (Homo sapiens) (UniProt P03372). Description: OT_ERa_GFPERaERE_0120: Odyssey Thera (OT) 2-hour HeLa Transcription Induction Assay for Estrogen Receptor (AID 2283382). How it is done:
OT_ERa_GFPERaERE_0120 is a cell-based, single-readout assay that uses HeLa, a human cervix cell line, with measurements taken at 2 hours after chemical dosing in a 384-well plate.OT_ERa_GFPERaERE_0120 is one of one assay component(s) measured or calculated from the OT_ERa_GFPERaERE_0120 assay. It is designed to make measurements of fluorescent protein induction, a form of inducible reporter, as detected with optical microscopy: fluorescence microscopy signals by Microscopy technology.Data from the assay component OT_ERa_GFPERaERE_0120 was analyzed into 1 assay endpoint. This assay endpoint, OT_ERa_EREGFP_0120, was analyzed in the positive analysis fitting direction relative to DMSO as the negative control and baseline of activity. Using a type of inducible reporter, measures of receptor for gain-of-signal activity can be used to understand the reporter gene at the pathway-level as they relate to the gene ESR1. Furthermore, this assay endpoint can be referred to as a primary readout, because the performed assay has only produced 1 assay endpoint. To generalize the intended target to other relatable targets, this assay endpoint is annotated to the nuclear receptor intended target family, where the subfamily is steroidal.
All assay endpoints are quantified using high content image analysis algorithms.
In the case of `OC(Cn1cncn1)(Cn1cncn1)c1ccc(F)cc1F`, the result was inactive. On to `Cn1cc[nH]c1=S`, for which the compound was classed as inactive. For the compound `NC(N)=O`, the call was inactive. In the case of `COc1cc(C(C)C)c2c(c1)S(=O)(=O)N(COc1cc(=O)n3cccc(OCCN4CCCCC4)c3n1)C2=O`, the outcome was inactive. The same measure, in the same setting: to `NC(=O)N1c2ccccc2C=Cc2ccccc21` belongs “inactive”.

As usually defined, the AC50 is the concentration at which the activity in the assay is half-maximal. For `c1ccc2c(c1)-c1cccc3c1c-2cc1ccccc13`, the AC50 was 77.5 µM (active). For the compound `CCCCCCCCCCCCCCCCOS(=O)(=O)O`, the result was inactive. The same measure, in the same setting: to `CCCC(CCC)C(=O)O` belongs “inactive”. The same measure, in the same setting: to `CNC(C)=O` belongs “inactive”.

Regarding `CCCCC(CC)C(=O)OCCOCCOCCOC(=O)C(CC)CCCC` (stereo not given), the compound was classed as inactive. `COc1cc2c(c(OC)c1OC)-c1ccc(OC)c(=O)cc1[C@@H](NC(C)=O)CC2`: the compound was classed as inactive. Still for that read-out and setting: to `CC(C)CCCCCCOC(=O)C1CCCCC1C(=O)OCCCCCCC(C)C` (stereo not given) belongs “inactive”. Still for that read-out and setting: to `O=C1CN(N=Cc2ccc([N+](=O)[O-])o2)C(=O)N1` belongs “inactive”. Still for that read-out and setting: to `O=S1(=O)CCCO1` belongs “inactive”. Regarding `CCN(CC)C(=S)SSC(=S)N(CC)CC`, the AC50 is 77.7 µM (active). In the case of `C[C@@H](Oc1ccc(CNC(=O)c2cccnc2Oc2ccc3c(c2)OCO3)c(F)c1)C(=O)O`, the compound was classed as inactive.

In the case of `Cn1c(=O)c2[nH]cnc2n(C)c1=O`, the compound was classed as inactive. On the same count and under the same terms, in the case of `OCCOCCOCCO` it was “inactive”; in that of `Cc1cccc(O)c1C`, “inactive”; in that of `c1ccc(C(O[C@@H]2CCCN(CCc3ccc4c(c3)OCO4)C2)c2ccccc2)cc1`, “inactive”. Still for that read-out and setting: in the case of `O=c1[nH]cnc2c1ncn2[C@H]1CC[C@@H](CO)O1` it was “inactive”; in that of `O=C(NO)C1(NS(=O)(=O)c2ccc(Oc3ccc(F)cc3)cc2)CCOCC1`, “inactive”; in that of `CCCCCCCCN(C)C`, “inactive”. On the same count and under the same terms, in the case of `CCCCCCCC1CCC(=O)O1` (stereo not given) it was “inactive”; in that of `NNC(=O)c1ccncc1`, “inactive”. Take `OCCNCCO`: the outcome was inactive. As for `c1ccc2cc3ccccc3cc2c1`, the result was inactive. On the same count and under the same terms, in the case of `O=C(O)[C@H](O)[C@@H](O)C(=O)O` it was “inactive”; in that of `CCCCOC(=O)c1ccccc1`, “inactive”; in that of `CC[C@H](C)C(=O)O[C@H]1C[C@H](O)C=C2C=C[C@H](C)[C@H](CC[C@@H](O)C[C@@H](O)CC(=O)O)[C@H]21`, “inactive”. Take `CCCCCCCC/C=C\CCCCCCCC(=O)OC[C@@H](O)[C@H]1OC[C@H](O)[C@H]1O`: the outcome was inactive. Consider `CCCCCOC(C)=O`, for which the call was inactive.

On to `O=C(O)c1ccc2c(c1)nc(C(=O)NC1CCN(C3CC3)CC1)n2Cc1cc(-c2ccc(Cl)s2)on1`, for which the outcome was inactive. Same read-out and setting: in the case of `CCOc1ccc2[nH]cc(C(=O)NCc3ccccc3)c(=O)c2n1` it was “inactive”; in that of `CC(C)c1nnc2ccc(-c3ocnc3-c3cc(F)ccc3F)cn12`, “inactive”; in that of `CC(C)CC(C)O` (stereo not given), “inactive”.

Turning to `Cc1ccc(S(=O)(=O)NC(=O)NN2CCCCCC2)cc1`, the call was inactive. The same measure, in the same setting: in the case of `OCC(CO)(CO)CO` it was “inactive”; in that of `OCc1ccccc1`, “inactive”.

Consider `O=C(O)c1cccc(C[C@@H]2COc3ccc(OCc4nc5cc(F)ccc5s4)cc3[C@@H]2O)c1`, for which the compound was classed as inactive.
